The record followed here is PubChem BioAssay AID1030 (National Center for Advancing Translational Sciences (NCATS), 2008).

Among all 220,000 compounds or so, about 16,000 (7.3%) were called active. Not shown: some 25% with an inconclusive outcome. Calls come from the whole dose curve; as a rule, active = well fitted inhibition curve with a large enough effect (not every such curve was filed as active); inconclusive = small, poorly fitted or top-dose-only effect, or another doubt; inactive = no such curve, though single readings can be large or run the other way. The entries come from a sample that favours actives as a whole. Square brackets hold non-standard residues; d marks the D form. Peptide text beside a SMILES is read from it. ξ: configuration not given here. ξM = CSCCC(N)C(=O)O
Potency is the fitted concentration of half-maximal effect.

The assay deals with Aldehyde dehydrogenase 1A1 (Homo sapiens) (UniProt P00352). Kind of assay: qHTS Assay for Inhibitors of Aldehyde Dehydrogenase 1 (ALDH1A1).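 For activity, negative = inhibition: plate controls were no enzyme wells and a reference inhibitor.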 Particulars: Purified ALDH1A1, NADH fluorescence, propionaldehyde substrate; series mostly up to 75.3 µM; activity, negative = inhibition: at the top concentration.
Sequence of Aldehyde dehydrogenase 1A1 (Homo sapiens) (P00352 whole entry, looked up): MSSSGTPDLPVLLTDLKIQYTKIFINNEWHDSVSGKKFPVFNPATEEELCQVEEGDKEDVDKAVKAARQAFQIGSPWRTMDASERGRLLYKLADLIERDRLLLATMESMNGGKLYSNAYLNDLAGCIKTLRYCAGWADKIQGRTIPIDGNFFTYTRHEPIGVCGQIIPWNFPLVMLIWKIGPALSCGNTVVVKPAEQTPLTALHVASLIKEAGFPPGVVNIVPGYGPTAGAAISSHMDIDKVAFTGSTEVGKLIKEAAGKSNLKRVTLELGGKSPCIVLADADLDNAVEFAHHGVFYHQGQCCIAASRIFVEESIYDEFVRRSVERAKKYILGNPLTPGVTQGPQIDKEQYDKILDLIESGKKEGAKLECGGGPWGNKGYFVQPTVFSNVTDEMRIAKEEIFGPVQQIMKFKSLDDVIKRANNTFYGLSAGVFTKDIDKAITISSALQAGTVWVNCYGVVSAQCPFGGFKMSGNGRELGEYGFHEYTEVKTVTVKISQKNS
For `CO/N=C(\N)c1ccc([N+](=O)[O-])cc1`, the “activity, negative = inhibition” value was 2.88% (inactive). As for `Cc1cccc(-n2c(N)c(C(=O)N3CCN(C)CC3)sc2=S)c1`, the Potency is 22.4 µM (active).

In the case of `CCOC(=O)CN(C)S(=O)(=O)c1ccc(-c2cc(C(=O)OC)sc2C(F)(F)F)cc1`, the Potency is 5.97 µM (active).

For the molecule `CC[C@@]12C=C(/C=C/c3ccccc3)[C@](CC)(C1)[C@H](c1ccccc1)CC2=O`, the “activity, negative = inhibition” value was -3.32% (inactive). As for `NC(=O)C1CCN(C2OC(=O)c3ccccc32)CC1` (stereo unspecified), the “activity, negative = inhibition” value was -5.84% (inactive). Take `Cc1ccccc1CC1(CO)CCCN(Cc2ccc3c(c2)OCCO3)C1` (stereo unspecified): the “activity, negative = inhibition” value is 9.96% (inactive). Consider `C=CCn1c(SCc2csc(C)n2)nc2scc(-c3ccc(C)o3)c2c1=O`, for which the Potency is 22.4 µM (active). Consider `C=CCC(C)(O)c1ccco1` (stereo unspecified), for which the “activity, negative = inhibition” value is 12.8% (inactive). Consider `Cc1ccc(OCc2n[nH]c(=S)n2-c2ccccc2)cc1`, for which the “activity, negative = inhibition” value is -17.2% (inactive).

As for `Cc1[nH][nH]c(=O)c1C(c1ccc(-c2ccc(Cl)cc2)o1)c1c(C)[nH][nH]c1=O`, the Potency was 22.4 µM (active). Take `CC(C)c1cnc(NC(=O)Cc2ccccc2)s1`: the “activity, negative = inhibition” value is -0.206% (inactive). With `CCN(CCCNC(=O)CCn1c(=O)[nH]c2ccsc2c1=O)c1ccccc1`, the “activity, negative = inhibition” value was -8.83% (inactive). On to `O=C(c1ccc(CN2CCOCC2)cc1)N1CCN(c2ccccc2F)CC1`, for which the “activity, negative = inhibition” value is 10.2% (inactive). As to `CC(C)(C)NC(=O)NC(=O)COC(=O)C1(C)CC1(Cl)Cl` (stereo unspecified), the “activity, negative = inhibition” value is 10.1% (inactive). `CN1CCN(S(=O)(=O)c2cccc(C(=O)N3CCc4ccccc43)c2)CC1`: the “activity, negative = inhibition” value is -2.83% (inactive).

As for `O=C(Cn1cnc2c(nnn2-c2ccccc2)c1=O)N1CCC(Cc2ccccc2)CC1`, the “activity, negative = inhibition” value was 5.85% (inactive). Consider `CCOC(=O)C(C)n1nc(-c2ccccc2)c2ccccc2c1=O` (stereo unspecified), for which the “activity, negative = inhibition” value was -4.13% (inactive). As for `O=C(CC1CCCCC1)Nc1c2c(nn1-c1ccc(F)cc1)CS(=O)(=O)C2`, the Potency was 7.94 µM (active). For the molecule `Cc1ccc(NCc2n[nH]c(=S)n2-c2ccccc2)cc1Cl`, the “activity, negative = inhibition” value was -12.3% (inactive). For `Cc1c(NC(=O)/C=C/C(=O)O)cccc1[N+](=O)[O-]`, the Potency was 25.1 µM (active). As for `Cn1c(-c2ccc(F)cc2)cnc1SCC(=O)NCc1ccco1`, the Potency is 22.4 µM (active).

`CN(C(=O)CC(NC(=O)c1ccccc1)(c1ccccc1)c1ccccc1)c1ccccc1`: the “activity, negative = inhibition” value is 4.49% (inactive). Take `Cc1cc(NC(=O)CN2C(=O)NC(CCc3ccccc3)C2=O)no1` (stereo unspecified): the “activity, negative = inhibition” value was -0.844% (inactive). Regarding `CC(=O)Nc1ccc(S(=O)(=O)Nc2ccc(-c3ccc4nnc(C)n4n3)cc2)cc1`, the “activity, negative = inhibition” value was -0.516% (inactive).

`CN(C)c1ccc(/C=C2\NC(=S)N(Cc3ccccc3)C2=O)cc1`: the Potency is 11.2 µM (active). For the molecule `O=C(/C=C/c1ccc(Cl)cc1Cl)c1cccnc1`, the Potency was 10 µM (active). For the molecule `Nc1ccc(Oc2ccc(Cl)cc2)cc1`, the “activity, negative = inhibition” value is -10.1% (inactive). Take `Cc1ccc(Oc2cc(NC(=O)CCCn3nc(C)c([N+](=O)[O-])c3C)cc([N+](=O)[O-])c2)cc1`: the “activity, negative = inhibition” value was -9.52% (inactive). On the same count and under the same terms, the result for `COc1c(C(C)C)oc2cc3oc(=O)ccc3cc12` reads -1.48% (inactive).

For `CN(C)c1ccc(C=NCCc2ccc(S(N)(=O)=O)cc2)cc1`, the Potency was 0.708 µM (active). Consider `CCOC(=O)c1ccc(NC(=S)Nc2cc(C)cc(C)n2)cc1`, for which the “activity, negative = inhibition” value is 8.93% (inactive). As to `COc1cc(CN2CC(C)CC(C)C2)cc([N+](=O)[O-])c1O` (stereo unspecified), the “activity, negative = inhibition” value is -4.5% (inactive).

Regarding `CN1CCN(C(=O)Cn2c(C(F)(F)F)nc3ccccc32)CC1`, the “activity, negative = inhibition” value is 1.59% (inactive).

For `C/C(Nc1ccc2oc(=O)ccc2c1)=C1/C(=O)CC2[C@@H]1C2(C)C` (stereo partly specified), the Potency was 3.98 µM (active). Take `COc1ccc(CCNC(=O)C(Sc2ccccn2)c2ccccc2)cc1OC` (stereo unspecified): the “activity, negative = inhibition” value is -13.6% (inactive). Take `Cn1cnc([N+](=O)[O-])c1Nc1ccccc1O`: the “activity, negative = inhibition” value was 2.48% (inactive). As for `COc1ccc(/C=N\NC(=O)c2sc(N)nc2C)cc1OC`, the “activity, negative = inhibition” value was 2.89% (inactive).

In the case of `CCOC(=O)c1cnc2[nH]c3ccccc3n2c1=O`, the “activity, negative = inhibition” value is -6.72% (inactive).

For the molecule `COc1ccc(C2c3[nH]c4ccccc4c3CCN2CCCn2cccn2)cc1C` (stereo unspecified), the “activity, negative = inhibition” value is -9.04% (inactive). For `O=C(Nc1cccc2ncccc12)C(Cl)(Cl)Cl`, the “activity, negative = inhibition” value is 3.17% (inactive). Turning to `COc1cc(OC)cc(-c2nnc(SCC(=O)Nc3ccc(C(=O)O)cc3)s2)c1`, the “activity, negative = inhibition” value is -8.2% (inactive). As for `CC(=O)Nc1nc(N(C)C)nc(N(C)C)n1`, the “activity, negative = inhibition” value is 5% (inactive). For `CCN(CC)S(=O)(=O)c1ccc(N2CCOCC2)c(C(=O)O)c1`, the “activity, negative = inhibition” value is 5.53% (inactive). In the case of `CCOC(=O)CSc1nc2c(sc(=S)n2CCc2ccccc2)c(=O)n1Cc1ccco1`, the Potency was 31.6 µM (active).

With `COc1ccc(S(=O)(=O)N(C)CC(=O)N2CCCC2)cc1Cl`, the “activity, negative = inhibition” value is -3.37% (inactive). Consider `Cc1cccc(OC(=O)c2sc3ncn(C)c(=O)c3c2C)c1`, for which the “activity, negative = inhibition” value is -9.06% (inactive). Same read-out and setting: under `COc1ccc(NC(=O)COC(=O)CNC(=O)C2CCCCC2)cc1` stands 9.02% (inactive). Regarding `O=C(OCC(=O)N1CCN(C(=O)c2ccco2)CC1)c1ccccc1Cc1ccccc1`, the “activity, negative = inhibition” value is -7.91% (inactive). As to `CSc1ncccc1C(=O)NC1CCCCCC1`, the “activity, negative = inhibition” value is -8.2% (inactive). Still for that read-out and setting: under `CCCCN(CC(=O)NC(C)(C)C)C(=O)C(=O)Nc1ccc2c(c1)OCCO2` stands -4.7% (inactive). Regarding `Cc1nnc(CN(C)Cc2cn[nH]c2-c2ccc(-c3ccccc3)cc2)o1`, the Potency was 12.6 µM (active).

Turning to `COc1cccc(C(=O)Oc2cc(C)[nH]c(=O)c2[N+](=O)[O-])c1`, the “activity, negative = inhibition” value is 10.8% (inactive). Take `O=C(Cc1ccc(F)cc1)N1CCN=C1SCc1cccc([N+](=O)[O-])c1`: the “activity, negative = inhibition” value was -8.83% (inactive). For the molecule `CCc1cc2cc(OC)ccc2nc1SCC(=O)Nc1cc(OC)c(OC)cc1C(=O)O`, the “activity, negative = inhibition” value was -14.1% (inactive). In the case of `COc1ccccc1C(=O)N1CC2(C)CC1CC(C)(C)C2` (stereo unspecified), the “activity, negative = inhibition” value was -6.45% (inactive).

For `S=c1[nH]nc(-c2ccc(Cl)cc2)n1CC1CCCO1` (stereo unspecified), the “activity, negative = inhibition” value is -4.07% (inactive). `CC(=O)N1c2ccccc2N(Cc2ccc([N+](=O)[O-])cc2)C(=O)C1(C)C`: the “activity, negative = inhibition” value was 10.7% (inactive).

Regarding `COc1ccc(CN(C)C(C)C(=O)NC2CCCc3ccccc32)cc1` (stereo unspecified), the “activity, negative = inhibition” value was -6.38% (inactive).

Consider `CCC(C)NCC(=O)Nc1ccc([N+](=O)[O-])cc1C(=O)Nc1ccccc1F` (stereo unspecified), for which the “activity, negative = inhibition” value is 9.71% (inactive). Consider `Cc1cc(OCC(=O)NC2CCN(C)CC2)ccc1[N+](=O)[O-]`, for which the “activity, negative = inhibition” value is -7.92% (inactive). Regarding `O=C(COC(=O)c1ccc[nH]c1=O)Nc1ccc2c(c1)OC(F)(F)O2`, the “activity, negative = inhibition” value was 8.44% (inactive). For the molecule `COc1ccc(NC(=S)N2CCCC(CO)C2)c(OC)c1` (stereo unspecified), the “activity, negative = inhibition” value was 4.06% (inactive). Take `O=C(O)CSc1nccc2ccccc12`: the “activity, negative = inhibition” value is 9.04% (inactive).

As to `Cc1c(NC(=O)CCC2CCCCC2)cc(C(=O)N2CCOCC2)cc1[N+](=O)[O-]`, the “activity, negative = inhibition” value is 3.98% (inactive). Take `C=CCN(c1ccc(Cl)cc1)S(=O)(=O)c1cccc(C(=O)OCC(=O)N(C)C)c1`: the “activity, negative = inhibition” value was -5.46% (inactive). As to `COCCNC(=S)N(Cc1cccnc1)Cc1ccc(OC)c(OC)c1`, the “activity, negative = inhibition” value was 12.2% (inactive). As to `COC(=O)CNC(=O)C(CCSC)NC(C)=O` (stereo unspecified) (Ac-[ξM]-Gly-OMe), the “activity, negative = inhibition” value is -1.51% (inactive).

For the molecule `CCOC(=O)c1sc2nc(SC)nc(-c3ccccc3)c2c1N`, the “activity, negative = inhibition” value is -4.78% (inactive).

Consider `C=C1c2cc(CC)ccc2NC(=O)N1c1ccc(C)cc1`, for which the “activity, negative = inhibition” value is -14.3% (inactive). Turning to `N#CCSc1nc2ccccc2c(=O)n1-c1ccccc1`, the Potency is 12.6 µM (active). As to `CSc1nc(C)cc(SC(C(C)=O)C(=O)Nc2ccccc2)n1` (stereo unspecified), the Potency was 15.8 µM (active).
